Assay results reported in PubChem BioAssay AID488969 (Vanderbilt High Throughput Screening Facility, 2010).
The full ranking holds about 110,000 compounds; the median of “z-score” is about -0.1, and the highest 2% start at about 2. This is one part of a sample in which the highest values are shown more often than they occur. Calls of active or inactive are those of the source.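 How the source made its calls: active means z-score in the third read window above 3 or below -3; inactive means the rest.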

The compounds below were run against Metabotropic glutamate receptor 8 (Rattus norvegicus) (UniProt P70579) (assay: rat mGluR8 modulators via GIRK flux, primary screen, cell-based, thallium flux, HTS (AID 488969)). Details: HEK293 rat mGluR8, GIRK (G protein-gated inwardly rectifying potassium channel) thallium flux, FluoZin2; at 10 µM; stronger effect = higher value; submaximal glutamate (EC20) added with thallium.
Chain of Metabotropic glutamate receptor 8 (Rattus norvegicus) (P70579 whole entry, looked up): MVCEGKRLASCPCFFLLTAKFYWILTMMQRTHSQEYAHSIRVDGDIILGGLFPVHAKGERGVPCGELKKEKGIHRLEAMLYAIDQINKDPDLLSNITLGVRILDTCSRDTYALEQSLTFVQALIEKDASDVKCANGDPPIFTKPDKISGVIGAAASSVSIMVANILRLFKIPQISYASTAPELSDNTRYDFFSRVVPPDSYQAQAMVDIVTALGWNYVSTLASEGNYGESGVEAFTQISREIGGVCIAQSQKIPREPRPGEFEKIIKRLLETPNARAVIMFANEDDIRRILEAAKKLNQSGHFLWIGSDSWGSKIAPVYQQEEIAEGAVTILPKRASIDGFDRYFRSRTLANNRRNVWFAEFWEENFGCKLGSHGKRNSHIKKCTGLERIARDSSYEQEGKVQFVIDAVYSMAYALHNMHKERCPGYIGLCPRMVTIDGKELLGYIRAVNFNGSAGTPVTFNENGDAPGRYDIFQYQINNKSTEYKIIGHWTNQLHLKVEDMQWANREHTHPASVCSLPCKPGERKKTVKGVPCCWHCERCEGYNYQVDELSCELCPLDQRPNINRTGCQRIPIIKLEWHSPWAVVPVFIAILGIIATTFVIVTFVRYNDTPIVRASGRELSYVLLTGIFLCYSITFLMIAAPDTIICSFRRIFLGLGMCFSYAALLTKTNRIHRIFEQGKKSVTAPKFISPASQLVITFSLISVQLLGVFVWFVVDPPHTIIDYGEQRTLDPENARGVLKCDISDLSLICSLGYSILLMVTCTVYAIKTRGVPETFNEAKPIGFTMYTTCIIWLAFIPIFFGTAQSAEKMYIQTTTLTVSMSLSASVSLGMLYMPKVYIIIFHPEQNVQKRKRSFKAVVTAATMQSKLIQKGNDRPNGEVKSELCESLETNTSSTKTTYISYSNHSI

SMILES | z-score
O=c1oc2cc(OCc3ccc(F)cc3F)ccc2cc1-c1ccc2ccccc2n1 | -0.209
CCCn1nnc(NC(=O)c2sc3ccccc3c2Cl)n1 | 0.0281
CC(=O)C1C(c2ccccc2)c2c(n[nH]c2C)CC1(C)O (centres undefined) | 0.241
CCn1c(-c2cccc(Br)c2)n[nH]c1=S | 2.35
COc1ccc(NC(=O)C(=O)NNC(=O)c2cccs2)c(OC)c1 | 5.95 (active)
CC(C)CNC(=S)NNC(=O)c1ccco1 | -0.0344
CCOC(=O)/C(=N\Nc1ccc(OC)cc1)c1csc(Nc2ccccc2)n1 | 0.551
CC(=O)Nc1cccc(NC(=O)CSc2nnc(Cc3cccn3C)n2-c2ccc(C)cc2)c1 | -0.278
CCCc1cc(-c2nc(-c3ccc(Br)cc3)cs2)ccn1 | 0.0465
O=C(N/N=C/c1cccn1-c1ccc([N+](=O)[O-])cc1)C(O)c1ccccc1 (centres undefined) | 0.181
CCc1ccc(S(=O)(=O)NCc2cn3c(C)csc3n2)s1 | 0.337
O=C(NC1CCCCC1)C(c1ccccc1)N(Cc1ccc2c(c1)OCO2)C(=O)c1cnsn1 (centres undefined) | 2.16
S=C1NCCOCCOCCOCCN1 | -0.259
COC(=O)Nc1nnc(Cc2ccc(OC)cc2)s1 | -0.342
S=C(Nc1ccccc1)Nc1ccc(Cl)cc1Cl | 1.43
COCCN(CCOC)C(=O)CCn1c(=O)oc2ccccc21 | 0.976
Cc1cccc(NC(=O)c2cc(NC(=O)c3ccccc3)ccc2N2CCCCC2)c1 | -0.201
COC(=O)c1sccc1NC(=O)CSc1ccccc1NS(=O)(=O)c1cc(Cl)ccc1Cl | 8.63 (active)
Cc1c(Nc2nc3ccccc3nc2NS(=O)(=O)c2ccccc2)c(=O)n(-c2ccccc2)n1C | -0.716
COc1ccccc1C(=O)NNC(=O)c1cccc(F)c1 | -0.0578
FC(F)Oc1ccc(NC(=S)NCc2ccccc2)cc1 | 1.51
Cc1cc(NS(=O)(=O)c2ccc(NC(=S)NC(=O)c3ccc(F)cc3)cc2)no1 | -0.0103

SMILES | z-score
Cc1nc2ccc(NS(=O)(=O)c3ccc4c(c3)OCCO4)cc2s1 | 3.48 (active)
Cc1ccnc2nc(C(=O)Nc3ccc(N4CCOCC4)cc3)nn12 | 0.0976
c1ccc(-c2noc(CSc3nnnn3-c3ccccc3)n2)cc1 | 2.18
CCOC(=O)C1=C(N)c2ccccc2CC1C(C)C (centres undefined) | -0.175
N#Cc1c(-c2ccc(C(F)(F)F)cc2)cc(-c2ccccc2)[nH]c1=S | 1.24
S=c1nc(-c2ccc(Br)cc2)oc2c1CCCC2 | 4.2 (active)
c1ccc(-c2ccccc2-c2nc(-c3ccncc3)no2)cc1 | -0.475
COc1ccc(/C(C)=N/NC(=O)c2ccc(CSc3cccc4cccnc34)cc2)cc1OC | -0.51
Clc1cccc(Cl)c1CSc1nnc2ccccn12 | 0.157
O=C(CNC(=O)c1cccc(F)c1)OCc1cc(=O)n2cc(Br)ccc2n1 | -0.354
O=C(Nc1nnc(SCc2ccc(F)cc2)s1)C1CC(=O)N(c2ccc3c(c2)OCCO3)C1 (centres undefined) | 3.68 (active)
O=C(CSc1nc(C2CCCCC2)nc2ccccc12)NCc1ccc2c(c1)OCO2 | -1.07
Cc1[nH]n2c(=O)cc(-c3ccc([N+](=O)[O-])cc3)nc2c1-c1ccccc1 | -1.93
Cc1nn(C)c(C)c1CN(C)C(=O)c1nn2c(c1Br)NC(c1cccs1)CC2C(F)(F)F (centres undefined) | 2.24
CC(C)CNS(=O)(=O)c1ccc(S(=O)(=O)NC2CCOC(C)(C)C2)cc1 (centres undefined) | -0.235
Cc1nc(N2CCN(C)CC2)c2sc(=S)n(C)c2n1 | 0.624
O=C(C/C(=N\NC(=O)c1ccccc1Br)C(F)(F)F)c1cccs1 | 0.65
O=C(Nc1cc(Cl)cc(Cl)c1)C1CCC(=O)N1Cc1ccccc1Cl (centres undefined) | -0.359
CCOC(=O)N1CCC(NC(=O)C2CCN(c3ccc(N4CCOCC4)nn3)CC2)CC1 | -0.202
Cc1ccc(NC(=O)CCn2cnc3cc(C)c(C)cc32)cc1 | -0.642
CCc1ccccc1NC(=S)NCc1ccc2c(c1)OCO2 | -0.0875
CCOC(=O)C1=C(C)Nc2nc(SCc3cccnc3)nn2C1c1ccc(OC)cc1 (centres undefined) | 0.463

SMILES | z-score
CCCCCn1cnc2sc(CC)cc2c1=O | -0.4
Cn1c(=O)cc(OCCCC(=O)NCc2ccc3c(c2)OCO3)c2ccccc21 | 8.84 (active)
CCCCOc1ccc(/C=N/NC(=S)Nc2cc(C)ccc2C)cc1 | 1.19
Cc1cccc(NC(=O)COC(=O)c2ccccc2-c2nc3ccccc3s2)c1C | -0.272
COc1ccc(N(CC(=O)Nc2nc3ccc(C)cc3s2)S(=O)(=O)c2c(C)nn(C)c2C)cc1 | 2.44
CCn1nc(C(=O)OCC(=O)c2ccc3c(c2)OCCO3)c2ccccc2c1=O | -0.721
Cc1cccc(C(=O)NC(=S)Nc2ccc(S(=O)(=O)N3CCCCC3)cc2)c1 | -0.0168
Cc1cc(C)nc(-n2nc(C)cc2Nc2ccccc2)n1 | -0.115
COc1cc(NS(=O)(=O)c2ccc(Br)s2)cc(OC)c1 | 0.398
CCc1nnc(NS(=O)(=O)c2ccc(NC(=S)NC(=O)c3ccc(Br)cc3)cc2)s1 | -1.21
COc1ccc(C(=O)N2N=C(c3cccc(OC)c3)CC2(O)C(F)(F)F)cc1 (centres undefined) | 0.326
Cc1ccc(/C=C/C(=O)N2CCN(c3cccc(C(F)(F)F)c3)CC2)cc1 | -0.0624
COc1ccc(Br)cc1CNC(=O)C1CCN(S(=O)(=O)N2CCCCC2)CC1 | -0.52
CCOc1cc(C(=S)N2CCOCC2)ccc1OS(=O)(=O)c1ccccc1 | -0.19
CCc1ccc(OCC(O)CN2CCC(CN3C(=O)c4cccc5cccc(c45)C3=O)CC2)cc1 (centres undefined) | -0.57
CSc1ccccc1C(=O)Nc1cccc(C(C)O)c1 (centres undefined) | 0.209
CCOC(=O)c1c(C)nc2sc3c(=O)n(-c4ccc(C(C)=O)cc4)cnc3c2c1-c1ccc(Cl)cc1 | -0.533
CCCCNC(=S)Nc1cc([N+](=O)[O-])ccc1C | 0.706
O=C(Nc1ccc2c(c1)OCCO2)NC12CC3CC(CC(C3)C1)C2 | 2.32
CCC(NC(=O)NC1=NCCS1)(C(F)(F)F)C(F)(F)F | 0.399
O=C(Cc1ccccc1)NC(NNc1ccccc1)(C(F)(F)F)C(F)(F)F | -0.447
Cc1cc(Cl)ccc1N=C1N=C(N)c2ccccc21 | -1.75

SMILES | z-score
Cc1ccc(/C=C/C(=O)c2cc(Br)ccc2OC(=O)c2ccco2)cc1 | -0.117
COc1cc(C)c(NC(=S)Nc2cccc(Cl)c2)cc1OC | 0.0992
COC(=O)C1C2C=CC3(CN(C4CCCC4)C(=O)C13)O2 (centres undefined) | -1.65
Cc1conc1NC(c1cccs1)c1ccc2cccnc2c1O (centres undefined) | 3.41 (active)
COc1ccc(N=C/C=C2\C=C(c3ccccc3)OC(C)(C)O2)cc1 | -0.461
CCN(C(=O)CSc1ncccc1C(=O)OC(C)C)c1cccc(C)c1 | -0.441
CCOc1ccccc1CNS(=O)(=O)c1ccc2c(c1)oc(=O)n2C | -0.853
CC(C)CN1C(=O)NC(NC(=O)c2ccco2)(C(F)(F)F)C1=O (centres undefined) | 0.0372
O=C(N/N=C/C=C/c1ccc2c(c1)OCO2)c1ccc([N+](=O)[O-])cc1 | 0.0517
COc1ccc(N2C(=O)CC(N3CCN(c4ccc(C(=O)c5cccnc5)cc4)CC3)C2=O)cc1 (centres undefined) | -0.186
O=C(CSc1n[nH]c(-c2ccco2)n1)Nc1sc2c(c1C(=O)Nc1ccccc1)CCCC2 | -0.294
COCCCn1c(=N)c(C(=O)NCc2ccc3c(c2)OCO3)cc2c(=O)n3ccccc3nc21 | -0.494
Cc1ccc(S(=O)(=O)N2CCOCC2)cc1NC(=O)Cn1ccsc1=N | 0.262
Cc1cccc(/C=N/n2c(-c3ccccn3)n[nH]c2=S)c1 | -0.174
Cc1noc(C)c1C(=O)N1CCc2ccccc2C1 | 1.98
O=C1Nc2ccccc2C12OCC1(CO2)COC2(OC1)C(=O)Nc1ccccc12 (centres undefined) | 3.45 (active)
O=C(NCc1ccco1)C(c1ccc(F)cc1)N(CC1CCCO1)C(=O)Cn1nnc2ccccc21 (centres undefined) | -0.299
CCOn1c(=O)c(-c2cccs2)[n+]([O-])c2ccccc21 | -2.21
CCCC12CN3CCN(CC(C3)/C1=N\NC(=O)c1ccccc1N)C2 | -0.119
O=C(NCC1CCCO1)c1c(O)c2c([nH]c1=O)CCCC2 (centres undefined) | 2.44
COc1ccc(CS(=O)(=O)/C(Cl)=C(/Cl)C(=O)Nc2ccc(OC)nc2)cc1 | -0.34
Cc1ccccc1C(=O)NC(=S)Nc1sc2c(c1C#N)CCC(C)C2 (centres undefined) | 1.82

SMILES | z-score
CCOC(=O)c1c(NC(=O)c2cccs2)sc(CC)c1-c1cccs1 | -0.275
O=C(NC(Nc1nc2ccccc2s1)(C(F)(F)F)C(F)(F)F)c1ccccc1 | -0.124
O=C(NC(=S)Nc1ccccc1)c1cc(-c2ccccc2)nc2ccccc12 | 9.35 (active)
COC(=O)c1sc2nc(-c3ccco3)ccc2c1N | 2.53
Cc1ccc(N=Nc2ccc(O)c3ncccc23)cc1 | 2.05
CCOC(=O)C1=C(CC)Nc2ccccc2N=C1NC(=O)Nc1ccccc1OC | 0.249
CC1=CC(=O)OC1Cc1ccncc1 (centres undefined) | 14.2 (active)
O=C(Cn1c(=O)n(-c2ccccc2)c(=O)c2sccc21)N1CCCC1 | -0.24
CC1CCCN(Cc2cccc(Oc3ccccc3)c2)C1 (centres undefined) | 6.29 (active)
Cc1nnn(C23CC4CC(CC(C4)C2)C3)n1 | -0.708
Nc1nonc1C(=O)NCCNCc1cc(Br)ccc1OCc1ccccc1F | 4.61 (active)
O=C(NCc1nnc(SCC(=O)N2CCN(c3ccccc3)CC2)o1)c1ccco1 | -0.268
COc1cccc(C(=O)OCC(=O)Nc2cc(C)c(C)cc2[N+](=O)[O-])c1 | -0.131
O=C(NC(=S)Nc1ccc(Oc2ccc(Cl)cc2)cc1)c1ccccc1 | 3.94 (active)
CCCCc1c(O)nc2sccn2c1=O | -0.251
N/C(=N\OC(=O)c1cccc(Br)c1)c1ccc(Br)cc1 | -0.325
Cc1ccc(/C([O-])=C(/C(=S)NCc2ccco2)[n+]2ccccc2)cc1 | -0.112
Cc1ccc(-c2nnc(-c3ccccc3)o2)cc1 | -0.254
Cc1noc(C)c1C(=O)OC(C(=O)NC1CCCC1)c1ccc(F)cc1 (centres undefined) | 0.659
CC(=O)Nc1cccc(Oc2cc(C#N)c(C#N)cc2N2CCCCCC2)c1 | 2.07
CCN(CC)CCCN1C(=O)c2oc3ccccc3c(=O)c2C1c1cccnc1 (centres undefined) | 0.402
